This is a sample that favours compounds with a hit; in the whole collection about 2.4% have one here.
D2 ag-1: activates the human D2 dopamine receptor; HEK293 T-REx D2 cells, calcium flux agonist mode; activation, % at 2 µM; 340,000 compounds, 0.53% hits; AID 485358;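 active = activation over 3 SD above normal in the single-dose calcium agonist read, cut at about 30% in these data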
Target sequence (P14416 whole entry, looked up): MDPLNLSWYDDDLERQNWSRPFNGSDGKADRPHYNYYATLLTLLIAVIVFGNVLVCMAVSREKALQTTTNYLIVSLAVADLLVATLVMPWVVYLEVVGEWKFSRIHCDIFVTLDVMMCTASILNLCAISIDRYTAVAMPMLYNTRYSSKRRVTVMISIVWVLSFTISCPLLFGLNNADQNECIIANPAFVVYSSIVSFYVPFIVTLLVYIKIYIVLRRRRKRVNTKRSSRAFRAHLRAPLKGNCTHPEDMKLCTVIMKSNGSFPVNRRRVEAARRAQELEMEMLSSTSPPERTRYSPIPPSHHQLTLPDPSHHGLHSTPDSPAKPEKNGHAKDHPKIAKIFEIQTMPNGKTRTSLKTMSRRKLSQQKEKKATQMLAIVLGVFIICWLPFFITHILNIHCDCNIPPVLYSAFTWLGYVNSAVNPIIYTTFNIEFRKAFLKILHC
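Calcium-flux readout, 1 cycle/sec over 180 s following compound pin transfer, in inducible HEK293 Trex D2 cells (force-coupled); dopamine controls included. Positive calcium responses during this window marked compounds as potential agonists.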
D2 PAM-1: potentiates the human D2 dopamine receptor allosterically | P14416 | DiscoveRx D2 beta-arrestin cells, luminescence, 90 min; 100% = 57 uM dopamine signal | potentiation, % (concentration not given with the values) | 360,000 compounds, 0.23% hits | AID 624464; in the data active = potentiation above about 50%; inconclusive = mostly about 30% to 49%
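D2 cells co-treated with compound plus 50 nM dopamine (EC20) for 90 min at 37 deg C to detect potentiation. Beta-arrestin recruitment was read as enzyme-fragment luminescence after 1 h at ambient temperature. Full response was set by 57 uM dopamine.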
D2 ag-2: human D2 receptor agonism in beta-arrestin assay; 360,000 compounds, 0.084% hits; activation, % (no concentration beside the values); DiscoveRx PathHunter D2 beta-arrestin, luminescence, 90 min; 100% = 57 uM dopamine signal; P14416; in the data active = activation above about 40%; inconclusive = between about 15% and that limit
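Agonist mode: compounds alone added to overnight-plated D2 PathHunter cells for 90 min at 37 C, with 57 uM final dopamine (EC100) defining full response. Beta-arrestin recruitment detected by chemiluminescent reagent, read after 1 h at ambient temperature.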
D2 antagonist: D2 dopamine receptor (human) antagonism; HEK293 TREx D2 cells, calcium flux, dopamine EC80; inhibition, % at 10 µM; 340,000 compounds, 2% hits; AID 485344; in the data active = inhibition above about 30%; inactive = below that, where a call was filed
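Tetracycline-induced HEK293 T-REx cells expressing D2 force-coupled to calcium signalling were dye-loaded, exposed to compound for 180 s, then challenged with an EC80 of dopamine; calcium flux was followed kinetically for a further 180 s.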
D2 PAM-2: positively modulates the human D2 dopamine receptor allosterically; 340,000 compounds, 0.34% hits; AID 485347; potentiation, % at 10 µM; HEK293 T-REx D2, calcium flux, EC20 dopamine potentiation;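 active = potentiation over 3 SD above the plate norm, cut at about 30% in these data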
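Primary screen. Calcium kinetics in induced HEK293 T-REx D2 cells: compound pre-addition 180 s, EC20 dopamine, 180 s more.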
D3 arrestin ag: activates human D3 dopamine receptor beta-arrestin recruitment; Potency, µM (top dose mostly 76.9 µM), hits mostly activators; DiscoveRx D3 beta-arrestin cells, luminescence, 90 min; AID 720506; 2,300 compounds, 4% hits; shares compounds with D2 ag-1; also: nearly all actives have a fitted effect of over 70% in size
D2 ag-3: activates human D2 dopamine receptor in D3 counterscreen. shares compounds with D2 ag-1. DiscoveRx PathHunter D2 beta-arrestin, luminescence, 90 min; response scale: percent relative to full dopamine signal. Potency, µM (series often up to 76.9 µM), hits mostly activators. 2,300 compounds, 5.9% hits. AID 720507; also: nearly all actives have a fitted effect of over 70% in size
Each line names hits and unclear results; the compound was inactive in the other large screens (follow-up assays come after a bar, where shown); ! = not confirmed by another sample. Unless noted, calls follow the shape of the dose curve; as a rule, active = well fitted activation curve with a large enough effect; inconclusive = small, poorly fitted or top-dose-only effect; inactive = flat fitted curve, though single readings scatter.

COc1ccc(C)cc1NC(=O)c1ccc2c(c1)nnn2C1CCCC1	none (no result: D2 PAM-1, D2 ag-2, D2 antagonist)
CC1CCCC(NC(=O)COC(=O)c2ccc3ncsc3c2)C1C (centres undefined)	none (no result: D2 ag-1, D2 antagonist, D2 PAM-2) | D3 arrestin ag inactive | D2 ag-3 inactive
C=CCN1CCc2nc(N)sc2CC1	D2 ag-1 88, D2 PAM-1 81, D2 ag-2 69, D2 antagonist 89 | D3 arrestin ag 0.089µM | D2 ag-3 0.045µM
CC(C(=O)Nc1cccc([N+](=O)[O-])c1)N1CCN(C/C=C/c2ccccc2)CC1 (centres undefined)	D2 ag-1 72, D2 antagonist 47 | D3 arrestin ag inactive | D2 ag-3 inconclusive
CC1(C)CC(=O)C=C(/C=C/c2ccccc2)C1	none | D3 arrestin ag inactive | D2 ag-3 inactive
CCc1ccccc1NC(=S)N1CCN(c2ccccn2)CC1	D2 ag-1 33 | D3 arrestin ag inactive | D2 ag-3 inconclusive
COCCNC(=S)Nc1cc2oc3ccccc3c2cc1OC	D2 ag-1 57.2, D2 antagonist 30.0 | D3 arrestin ag inactive | D2 ag-3 inactive
COc1cccc(NC(=O)N2CCC(n3c(C)nc4cccnc43)CC2)c1	none (no result: D2 PAM-1, D2 ag-2, D2 antagonist)
CCn1c(=O)cc(SCC(=O)NCCN2CCN(Cc3ccccc3)CC2)c2ccccc21	D2 ag-1 44 | D3 arrestin ag inactive | D2 ag-3 inactive
COc1cccc(-c2nc(CS(=O)(=O)CC(=O)Nc3ccccc3Cl)c(C)o2)c1	none
O=C(NCCCN1CCCC1=O)Nc1ccc(Cl)cc1	none (no result: D2 ag-1, D2 antagonist, D2 PAM-2)
COc1ccc(NC(=O)Cn2c(=O)n(CCC(=O)NCCc3ccc(OC)c(OC)c3)c(=O)c3ccccc32)cc1Cl	none (no result: D2 PAM-1, D2 ag-2, D2 antagonist)
O=C(NCC(c1ccco1)N1CCN(c2ccccc2F)CC1)c1ccco1 (centres undefined)	D2 ag-1 32.4, D2 ag-2 inconclusive, D2 antagonist 53.7 | D3 arrestin ag inconclusive | D2 ag-3 inconclusive
Cc1ccc(Cn2c(CNC(=O)c3cccc(C)c3)nc3ccccc32)cc1	none (no result: D2 ag-1, D2 PAM-1, D2 ag-2, D2 antagonist)
CC1CN(C(=O)c2ccccc2OCc2ccc(Cl)cc2Cl)CC(C)O1 (centres undefined)	none | D3 arrestin ag inactive | D2 ag-3 inactive
Cc1cc(C)cc(NC(=O)CCn2cnc3ccccc3c2=O)c1	none (no result: D2 PAM-1, D2 ag-2, D2 antagonist)
O=C(CCN1CCN(c2ccccc2)CC1)Nc1ccccc1	D2 ag-1 73.1, D2 antagonist 53.5 | D3 arrestin ag inactive | D2 ag-3 inactive
COc1ccc(OCc2cc(C(=O)N(C)CC3CCCCO3)no2)c(Cl)c1 (centres undefined)	none
Nc1nc(CN2CCN(c3ccccn3)CC2)nc(Nc2ccc(Cl)cc2)n1	D2 ag-1 90.4, D2 PAM-1 55.7, D2 ag-2 41.2, D2 antagonist 73.8 | D3 arrestin ag inactive | D2 ag-3 17.8µM
CCOC(=O)CNC(=O)c1cc2c(=O)oc3ccccc3c2s1	none (no result: D2 PAM-1, D2 ag-2, D2 antagonist, D2 PAM-2)
O=C(CC1N=C2c3ccccc3N=C(SCC(=O)Nc3cccc(Cl)c3)N2C1=O)NCc1cccs1 (centres undefined)	none (no result: D2 PAM-1, D2 ag-2, D2 antagonist)
Cc1ccc2ccc3cc(C(=O)N4CCN(c5ccccc5)CC4)nc3c2[nH]1	none (no result: D2 PAM-1, D2 ag-2, D2 antagonist)
COc1cc(/C=N/NC(=O)c2ccc(CN3c4cccc5cccc(c45)S3(=O)=O)cc2)cc(OC)c1O	none
O=C(C[n+]1cc(-c2ccccc2)n2c1CCC2)N1c2ccccc2Sc2ccccc21	D2 ag-1 64.1, D2 antagonist 36.8 | D3 arrestin ag inactive | D2 ag-3 inactive
COc1cc(OC)cc(C(=O)NCCSC2CCCCC2)c1	none
CC(C)(C)C(=O)OC1=CN(Cc2ccccc2)S(=O)(=O)c2ccccc21	none (no result: D2 PAM-1, D2 ag-2, D2 antagonist)
CC1(C)Cc2cccc(OCC(O)CN3CCN(c4ccccn4)CC3)c2O1 (centres undefined)	D2 ag-1 72.3, D2 ag-2 inconclusive, D2 antagonist 60.3 | D3 arrestin ag inconclusive | D2 ag-3 inconclusive
COc1cc(CN(C(=O)c2ccc(OC(C)C)cc2)c2ccccn2)cc(OC)c1OC	none (no result: D2 ag-1, D2 PAM-1, D2 ag-2, D2 antagonist)
COc1ccccc1NC(=O)N1CCC(CN2CCc3ccccc3C2)CC1	none (no result: D2 PAM-1, D2 ag-2, D2 antagonist)
COc1cc(/C=C2/SC(=S)NC2=O)ccc1OS(=O)(=O)c1ccc(C)cc1	none
COc1ccc(OCc2cc(C(=O)NC3CCc4ccccc43)no2)c(Cl)c1 (centres undefined)	D2 ag-1 58 | D3 arrestin ag inactive | D2 ag-3 inactive
Cc1cc(C)n(-c2nc(C)c(C)c(=O)n2CC(=O)Nc2cccc([N+](=O)[O-])c2)n1	none (no result: D2 PAM-1, D2 ag-2, D2 antagonist)
N#CCN(C(=O)COC(=O)CCCNC(=O)c1ccc(Cl)cc1)c1ccccc1	none | D3 arrestin ag inactive | D2 ag-3 inactive
CC(C)(C)OC(=O)N1CCC(NC(=O)c2nc[nH]c2C(=O)N2CCc3ccccc3C2)CC1	none (no result: D2 ag-1, D2 antagonist, D2 PAM-2) | D3 arrestin ag inactive | D2 ag-3 inactive
Cc1cc(OC(C)C(=O)N(Cc2ccco2)Cc2ccco2)cc(C)c1Cl (centres undefined)	none (no result: D2 PAM-1, D2 ag-2, D2 antagonist, D2 PAM-2)
COc1ccc(CN2CCC(Cc3ccccc3)CC2)cc1OC	none
CCOC(=O)C1CCCN(c2nc3c(S(=O)(=O)c4ccc(Br)cc4)nnn3c3ccsc23)C1 (centres undefined)	none (no result: D2 ag-1, D2 PAM-1, D2 ag-2, D2 antagonist)
O=C(Nc1ccnn1C1CCN(C/C=C/c2ccccc2)CC1)c1cccc(F)c1	none
Cc1ccc2cc(CN(C(=O)c3cccc(Cl)c3)c3ccccc3)c(=O)[nH]c2c1	none (no result: D2 PAM-1, D2 ag-2, D2 antagonist)
COc1ccc(COC[B-](F)(F)F)cc1	none (no result: D2 ag-1, D2 antagonist, D2 PAM-2)
CCOC(=O)c1c(NC(=S)Nc2ccccc2)sc2c1CCN(CC)C2	none | D3 arrestin ag inactive | D2 ag-3 inactive
COc1ccc2[nH]cc(C3N4CC5(C)CN3CC(C)(C4)C5=O)c2c1 (centres undefined)	D2 ag-1 58 | D3 arrestin ag inactive | D2 ag-3 inactive
Cc1cccc(C(=O)NC(=S)NNC(=O)c2ccc(Cl)cc2)c1	D2 ag-1 75 | D3 arrestin ag inactive | D2 ag-3 inactive
O=C(NC1CC2CCC(C1)N2Cc1ccco1)c1ccccc1 (centres undefined)	none (no result: D2 ag-1, D2 antagonist)
Cc1ccc2c(c1)N(C(=O)N1CCC(C(=O)NC3CCCCCC3)CC1)CC(C)O2 (centres undefined)	none (no result: D2 PAM-1, D2 ag-2, D2 antagonist)

Screening data as filed in PubChem BioAssay.
